Assay results published in PubChem BioAssay (Tox21).
Inconclusive results are not listed. Entries that show only a call come without a potency. Active and inactive are the calls of the source. Unless noted, calls come from the whole dose curve; as a rule, active = well fitted curve in the direction sought with a large enough effect in the repeat runs; inconclusive = weak or mixed curves; inactive = no such curve, though single readings can be large; an effect the other way counts as inactive or inconclusive.

What was measured:
[1] = qHTS assay to identify small molecule agonists of the estrogen receptor alpha (ER-alpha) signaling pathway in the presence of an antagonist - cell viability counter screen (AID 1259386);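 note: cells exposed to compounds for 22 h at 37 °C before the viability read; nearly all actives have a fitted effect of over 30% in size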; note: potency is the fitted concentration of half-maximal effect
Method in brief: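 The test measures whether compounds kill ER-alpha reporter cells (VM7Luc4E2) under antagonist co-treatment (ICI-182,780, 10.0nM). Fluorescence from CellTiter-Fluor is read after a 22hr exposure.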

[2] = target: Progesterone receptor (Homo sapiens) (UniProt P06401); test: qHTS assay to identify small molecule agonists of the progesterone receptor (PR) signaling pathway (AID 1346784; calls by dose curve; note: nearly all actives have a fitted effect of over 30% in size)
Sequence of Progesterone receptor (Homo sapiens) (P06401 whole entry, looked up): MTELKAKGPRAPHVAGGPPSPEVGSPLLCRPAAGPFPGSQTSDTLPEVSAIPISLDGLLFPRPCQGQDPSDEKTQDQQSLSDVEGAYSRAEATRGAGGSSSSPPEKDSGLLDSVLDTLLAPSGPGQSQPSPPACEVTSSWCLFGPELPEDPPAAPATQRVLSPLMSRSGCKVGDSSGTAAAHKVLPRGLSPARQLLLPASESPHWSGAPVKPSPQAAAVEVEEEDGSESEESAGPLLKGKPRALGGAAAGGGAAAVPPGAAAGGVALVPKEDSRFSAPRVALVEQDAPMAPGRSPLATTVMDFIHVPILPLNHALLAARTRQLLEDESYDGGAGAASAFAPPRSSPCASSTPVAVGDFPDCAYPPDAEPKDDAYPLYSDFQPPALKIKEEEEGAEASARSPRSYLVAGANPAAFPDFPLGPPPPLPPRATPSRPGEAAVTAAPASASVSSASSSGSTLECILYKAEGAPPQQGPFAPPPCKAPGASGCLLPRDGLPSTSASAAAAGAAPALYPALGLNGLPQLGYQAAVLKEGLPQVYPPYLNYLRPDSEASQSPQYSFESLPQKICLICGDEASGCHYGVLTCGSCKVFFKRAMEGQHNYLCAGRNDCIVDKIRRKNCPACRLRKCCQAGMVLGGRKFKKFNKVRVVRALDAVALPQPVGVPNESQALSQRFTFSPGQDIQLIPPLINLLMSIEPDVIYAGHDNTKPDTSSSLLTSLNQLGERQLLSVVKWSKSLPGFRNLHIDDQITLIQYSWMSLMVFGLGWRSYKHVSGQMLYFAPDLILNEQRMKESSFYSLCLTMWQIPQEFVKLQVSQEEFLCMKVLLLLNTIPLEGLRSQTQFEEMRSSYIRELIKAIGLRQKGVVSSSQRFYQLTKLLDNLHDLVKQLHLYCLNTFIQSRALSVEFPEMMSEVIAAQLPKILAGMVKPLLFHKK
Method in brief: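 PR-UAS-bla HEK 293T cells (beta-lactamase reporter under UAS) in 2% charcoal-stripped FBS, dosed with 23 nL compound after 6 hr, incubated 16hr at 37C. LiveBLAzer B/G FRET substrate added, fluorescence read after 2 hours.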

[3] = target: Progesterone receptor (Homo sapiens) (UniProt P06401); test: qHTS assay to identify small molecule antagonists of the progesterone receptor (PR) signaling pathway (AID 1346795; active = well fitted inhibition curve with a large enough effect in the signal ratio in the repeat runs, not every such curve was filed as active; the % refers to the signal ratio)
Method in brief: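 PR-UAS-bla HEK293T cells with beta-lactamase reporter under UAS control, in 2% charcoal-stripped FBS, treated with compounds plus 1 nM promegestone (R5020, final) for 16 hr at 37C. Read-out: FRET beta-lactamase substrate fluorescence after 2 hr at room temperature.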

[4] = qHTS assay to identify small molecule antagonists of the progesterone receptor (PR) signaling pathway - cell viability counter screen (AID 1346798); note: series mostly up to about 92 µM; nearly all actives have a fitted effect of over 50% in size
Method in brief: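 PR-UAS-bla HEK293T cells, 3,000/well in 2% charcoal-stripped FBS medium, dosed with compounds plus R5020 agonist and incubated 16 h at 37C. Viability then measured in the same wells by CellTiter-Glo luminescence after 30 min at RT.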

[5] = qHTS assay to identify small molecule agonists of the progesterone receptor (PR) signaling pathway - cell viability counter screen (AID 1346799; calls by dose curve; note: nearly all actives have a fitted effect of over 45% in size)
Method in brief: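 Counter screen in the PR-UAS-bla HEK293T wells (2% charcoal-stripped FBS, 16 h compound exposure at 37 C) after the bla read. CellTiter-Glo added, 30 min at room temperature, luminescence read as cell viability.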

[6] = qHTS assay to identify small molecule antagonists of the TGF-beta/Smad signaling pathway - cell viability counter screen (AID 1346824); note: nearly all actives have a fitted effect of over 50% in size
Method in brief: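 SBE-bla HEK 293T cells were plated overnight at 37 C, then given compounds in DMSO plus TGF-beta1 (added as 0.25 ng/mL solution) for 5 hr. After the bla read, CellTiter-Glo was added to the same wells and luminescence read after 30 min at room temperature.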

[7] = qHTS assay to identify small molecule agonists of the TGF-beta/Smad signaling pathway - cell viability counter screen (AID 1346829); note: top concentration of the series differs between compounds; nearly all actives have a fitted effect of over 45% in size
Method in brief: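 After overnight seating at 37 C and 5% CO2, reporter cells got compounds for 5 hr and FRET substrate for 2 hr; cell viability then came from CellTiter-Glo luminescence.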

[8] = qHTS assay to identify small molecule agonists of the TGF-beta/Smad signaling pathway (AID 1346859; active = well fitted activation curve with a large enough effect in the signal ratio in the repeat runs, not every such curve was filed as active; the % refers to the signal ratio; note: series mostly up to about 77 µM)
Method in brief: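 SBE-bla HEK293T cells plated overnight, then compound exposure for 5 h at 37 C. Beta-lactamase reporter read with LiveBLAzer B/G FRET substrate after 2 h at room temperature, fluorescence at 405 nm excitation, 460/530 nm emission.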

[9] = target: Thyrotropin-releasing hormone receptor (Homo sapiens) (UniProt P34981); test: qHTS assay to identify small molecule antagonists of the thyrotropin-releasing hormone receptor (TRHR) signaling pathway (AID 1346877; active = well fitted inhibition curve with a large enough effect in the repeat runs, not every such curve was filed as active; note: series mostly up to about 51 µM)
Sequence of Thyrotropin-releasing hormone receptor (Homo sapiens) (P34981 whole entry, looked up): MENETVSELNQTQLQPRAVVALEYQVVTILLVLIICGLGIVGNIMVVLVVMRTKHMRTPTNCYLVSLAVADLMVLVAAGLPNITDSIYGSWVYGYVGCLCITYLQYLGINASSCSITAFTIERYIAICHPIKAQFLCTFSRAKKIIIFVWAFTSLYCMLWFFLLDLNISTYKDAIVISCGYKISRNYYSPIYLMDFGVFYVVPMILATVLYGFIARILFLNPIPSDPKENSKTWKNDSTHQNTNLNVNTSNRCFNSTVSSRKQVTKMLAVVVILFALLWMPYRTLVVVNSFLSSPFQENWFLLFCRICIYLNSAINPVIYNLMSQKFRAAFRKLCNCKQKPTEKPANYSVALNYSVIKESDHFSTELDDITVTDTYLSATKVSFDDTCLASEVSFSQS
Method in brief: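 Overnight-plated (18 h, 37 °C) HEK293 cells expressing TRHR were dye-loaded 2 h, treated with compound, then stimulated with TRH at 1 nM final. Fluorescence intensity was captured every second for 3 min.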

[10] = target: Thyrotropin-releasing hormone receptor (Homo sapiens) (UniProt P34981); test: qHTS assay to identify small molecule agonists of the thyrotropin-releasing hormone receptor (TRHR) signaling pathway (AID 1346891; calls by dose curve; note: series mostly up to about 58 µM)
Method in brief: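 HEK293 cells expressing TRHR plated 18 h at 37 C/5% CO2, calcium dye-loaded 2 h at 37 C, then compound added (agonist mode); kinetic calcium fluorescence read 3 min at 1 s intervals; 15 concentrations in triplicate.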

Row | SMILES | Potency [1] | Potency [2] | Potency [3] | Potency [4] | Potency [5] | Potency [6] | Potency [7] | Potency [8] | Potency [9] | Potency [10]
1 | COc1cc(-c2ccc(N=C=O)c(OC)c2)ccc1N=C=O | inactive | inactive | inactive | inactive | inactive | inactive | inactive | inactive | inactive | inactive
2 | c1ccc(CSCc2ccccc2)cc1 | inactive | inactive | inactive | inactive | inactive | inactive | inactive | inactive | inactive | inactive
3 | CCCCN(CCCC)C(=O)N(CCCC)CCCC | inactive | inactive | inactive | inactive |  | inactive | inactive | inactive |  | 
4 | CCCC(C)c1ccccc1O (stereo not drawn) | inactive | inactive | inactive | inactive | inactive | inactive | inactive | inactive | inactive | inactive
5 | O=C1c2c(O)ccc(Nc3ccc(CCO)cc3)c2C(=O)c2c([N+](=O)[O-])ccc(O)c21 | 30.6 µM (active) | inactive | inactive | inactive | inactive | inactive | inactive |  | inactive | inactive
6 | O=C(O)c1c(Cl)cccc1Cl | inactive | inactive | inactive | inactive | inactive | inactive | inactive |  |  | 
7 | CC1=NC(C)OC1C (stereo not drawn) | inactive | inactive | inactive | inactive |  | inactive | inactive | inactive | inactive | inactive
8 | CCCCCCCCCCCCCCCS(=O)(=O)Oc1ccccc1 | inactive | inactive | inactive | inactive | inactive | inactive | inactive |  | inactive | inactive
9 | Cc1ccc(O)c(C(C)(C)C)c1 | inactive | inactive | inactive | inactive | inactive | inactive | inactive | inactive |  | 
10 | NC(=O)NS(=O)(=O)c1ccc(N)cc1 | inactive | inactive | inactive | inactive |  | inactive | inactive | inactive | inactive | inactive
